Reference: PubChem BioAssay AID1558 (National Center for Advancing Translational Sciences (NCATS), 2009)
Results filed as inconclusive are left out. Active and inactive are the calls of the source. Calls come from the whole dose curve; as a rule, active = well fitted inhibition curve with a large enough effect; inconclusive = small, poorly fitted or top-dose-only effect; inactive = flat fitted curve, though single readings scatter.

Target: Microtubule-associated protein tau (Homo sapiens) (UniProt P10636)
Assay: Confirmation Concentration-Response Assay for Inhibitors of Tau Fibril Formation, Thioflavin T Binding
Details: recombinant tau K18 P301L (four-repeat tau fragment) heparin fibrillization, ThT fluorescence
Description: NIH Molecular Libraries Probe Production Network [MLPCN] NIH Chemical Genomics Center [NCGC] MLPCN Grant: X01 MH083262-01 Assay Provider: Carlo Ballatore, University of Pennsylvania NCGC Assay Overview: The microtubule-associated protein tau is an abundant protein in the axons of neurons that stabilizes microtubules. With its ability to modulate microtubule dynamics, tau contributes directly or indirectly, to key structural and regulatory cellular functions. Particularly important is the influence tau exerts on axonal transport, which allows signaling molecules, trophic factors and other essential cellular constituents to travel along the axons. Under pathological conditions, tau becomes sequestered into insoluble aggregates called neurofibrillary tangles. […] This assay monitors tau fibrillization by Thioflavin T (ThT) fluorescence. […]
For screening, 2 uL/well human K18 P301L (15 uM unlabeled and 0.24 uM Alexa 594-labeled tau, final concentrations) in reagent buffer (100 mM sodium acetate pH 7) was dispensed into black solid 1536-well plates (Grenier) using a solenoid-based dispenser. […] After a 1 hr ambient incubation, the plates were read by an Envision (Perkin Elmer) to monitor ThT fluorescence (450/8 nm excitation and 510/23 nm emission). […]

Microtubule-associated protein tau (Homo sapiens), sequence (P10636 561-689 P618L limits assumed): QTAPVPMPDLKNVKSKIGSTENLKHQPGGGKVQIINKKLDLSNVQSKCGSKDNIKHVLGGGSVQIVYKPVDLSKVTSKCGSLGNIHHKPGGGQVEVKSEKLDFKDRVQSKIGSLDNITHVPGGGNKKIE

SMILES: CC(N)[C@H](O)c1ccc(O)c(O)c1 (stereo partly specified)
- Potency: 7.94 µM (active)
